Screening results (PubChem BioAssay)
Shown is part of a subset that was picked to be rich in hits.
Pf Dd2 inh – qHTS Primary assay for Inhibitors of Plasmodium falciparum Dd2 growth in vitro; P. falciparum Dd2 growth, SYBR Green, 72 h; Potency, µM (top dose mostly 28.9 µM), for inactives: top-dose activity, negative = inhibition, actives largely listed as inhibitors; 4.3% of 120,000 active; AID 1347417, 2020; active means well fitted inhibition curve with a large enough effect;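 further: plate controls were DMSO vehicle for no effect and reference drug for full effect; nearly all actives have a fitted effect of over 65% in size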
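Readout: SYBR Green fluorescence, 485 nm excitation, 535 nm emission, after ~16 h lysis at 37C. Before that, Dd2-infected red cells (2.5% hematocrit) grew 72 h with compound, 29 uM top final concentration.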
* marks the source's active call; other numbers are inactive results; i = inactive; [ ] = another dose, or the depositor's remark. Potency means the concentration at half of the fitted maximal effect.

SMILES | Pf Dd2 inh
Cc1cc(NC(=O)CCS(=O)(=O)c2cc(Br)cc3c2N(C(=O)C2CC2)CC3)ccc1Br | 4.5µM*
CCOC(=O)c1oc2ccc(S(=O)(=O)n3nc(-c4cc(OCC)c(OCC)c(OCC)c4)cc3N)cc2c1C | 10µM*
O=C(N1CCCCC1)N1CCN([S+](=O)([O-])c2ccc(Cl)nc2)C(=O)C1 | -5%
CCOc1ccccc1CNC(=O)c1cn(-c2ccc(OC)cc2)c(=O)c2ccccc12 | 8.9µM*
O=C(CCc1nc2ccccc2[nH]c1=O)N1CCN(CCn2cncn2)CC1 | 9%
Cc1cccc(OCc2nnc(-c3ccccc3)o2)c1 | -20%
CC(C)NC(=O)[C@@H]1C[C@H](N)CN1C(=O)c1ccc(-n2cnnn2)cc1 | -1%
Cc1ccc2c(c1)c(=O)c(C(=O)c1ccncc1)cn2CC(=O)Nc1ccccc1Cl | i
CCOc1ccccc1CNC(=O)c1noc(-c2ccc3c(c2)OCO3)n1 | -2%
CCOC(=O)c1c(C)oc2nc(C)nc(NCCc3ccc(C)cc3)c12 | -10%
Cc1cc(C(=O)NCC2(COc3ccc(C(F)(F)F)cn3)C[C@@H](O)[C@@H](O)C2)no1 (stereo not given in full) | -25%
CSCC(=O)N1CC[C@H](NC(=O)NC2CCCCC2)[C@H]1C(=O)N[C@H](Cc1ccccc1)C(N)=O | 4%
CC(C)NC(=O)NC[C@H]1OC[C@@H](NCc2cccs2)[C@@H]1O | 5%[44.1 µM]
COc1ccc(C(=O)c2cn(CC(=O)Nc3cc(OC)cc(OC)c3)c3ccc(OC)cc3c2=O)cc1 | -2%
O=C(NCCSc1c(-c2ccccc2)[nH]c2ccccc12)c1ccc(S(=O)(=O)N2CCOCC2)cc1 | 10µM*
COc1ccccc1N1CCN(c2ncc3c(n2)CCN(Cc2ccccc2C)C3)CC1 | 11%
CC(C)NC(=O)N1CCC2(CC1)CN(C(=O)CCCN)Cc1ccccc1O2 | -6%
COCCCNC(=O)CCCN1C(=O)COc2ccc(C(=O)COc3cccc(C)c3C)cc21 | -1%
O=C(CC1CNCCO1)N1CCN(C(=O)c2ccccc2)CC1 (stereo not given) | -3%
O=C(NCc1ccccc1)C1=NO[C@@H]2CN(Cc3ccncc3)C[C@H]12 | 38%[44.1 µM]
O=C(Nc1ccccc1F)N1CC(Oc2cccc(-c3nc(-c4ccccc4)no3)c2)C1 | 20%[5.79 µM]
CNC(=O)N1C[C@@H](Oc2ccccc2)C[C@H]1C(=O)N1CCOCC1 | -9%
O=C(O)c1ccc(-c2nc3ncccc3[nH]2)cc1 | -7%[44.1 µM]
CCO[C@H]1CN(C(=O)c2ccccc2OC(F)(F)C(F)F)C[C@@H]1O | -13%
C[C@H]1[C@@H]2[C@@H](O)C([C@H](C)C(=O)NC3CC3)CC[C@@]2(C)CC[C@@H]1NC(=O)c1cnccn1 (stereo not given in full) | i
SMILES | Pf Dd2 inh
COc1ccc(Cn2c(C3CCN(C(=O)c4c(F)cccc4F)CC3)n[nH]c2=O)cc1 | -26%
COC[C@@H]1CN(C(=O)c2ccc(=O)[nH]c2)C[C@H]1c1ccncc1 | 36%
CC1Oc2ccc(NC(=O)Cc3cccs3)cc2CN(Cc2ccc(Cl)cc2)C1=O (stereo not given) | i
O=C(NCCc1noc(C(F)(F)F)n1)[C@H]1CCC[C@H](O)C1 | -1%
COc1ccc2c(c1)OCC(C(=O)NCc1nc3c(s1)CCCC3)C2 (stereo not given) | -6%
COc1ccc(N2CCN(CC(O)COc3ccc(C)c(C)c3)CC2)cc1 (stereo not given) | 23%
O=C(O)C[C@@H]1CCN(C(=O)COc2ccccc2)C[C@@H]1CCN1CCN(c2ccccc2)CC1 | -13%
CCN1CCN(C(=O)c2c(OCC3CC3)cc(=O)n3c2CCCCC3)CC1 | 51%
O=C1COc2ccc(-c3ccncc3)nc2CN1Cc1ccc(C(F)(F)F)cc1 | -33%[44.1 µM]
Cc1cn2nnc(C(=O)NCCc3cccs3)c2c(=O)[nH]1 | -6%
O=C(NC1CCN(c2cc(-c3cccs3)[nH]n2)CC1)c1ccc(F)c(Cl)c1 | i
COc1cccc(CNC(=O)[C@H]2CCC[C@H]2NC(=O)c2ccncc2)c1OC | i
Cc1ccc(CN2CCC3(CC2)NC(=O)c2ccccc2O3)cc1 | -4%[44.1 µM]
Cc1ccccc1S(=O)(=O)N1CCC(CCC(=O)NC2CC2)CC1 | -10%
CCc1ccccc1NC(=O)C1CCC(CNS(=O)(=O)c2ccc3c(c2)CC(C)N3C(C)=O)CC1 (stereo not given) | -27%
O=C(Nc1ccc([C@H]2OCC(=O)N(Cc3cccnc3)[C@@H]2CO)cc1)c1ccnc(Cl)c1 | -1%
O=C(NCCc1nc(-c2ccccc2)cs1)C1CC(=O)N(c2n[nH]c3ccccc23)C1 (stereo not given) | -3%
O=C(Cc1cccs1)N1CCC(n2cc(-c3nc(C4CC4)no3)nn2)C1 (stereo not given) | i
COc1ccc(NC(=O)N2CCCC(Cc3noc(-c4cccnc4)n3)C2)cc1 (stereo not given) | -25%
CO[C@H]1C(=O)N(C2CCN(C(=O)c3nn(C)c4ccccc34)CC2)[C@H]1c1ccncc1 | -9%
COc1ccc(Cl)cc1-c1ccc2c(c1)C(=O)N1CCN(C(=O)C3CC3)C[C@@H]1C(=O)N2 | 13µM*
COc1cccc(Nc2sc(C(=O)c3ccc(Cl)cc3)c(N)c2C(=O)NCCc2ccc(OC)c(OC)c2)c1 | -20%
O=C(NCCCn1ccnc1)c1nc(-c2ccccc2)cc2[nH]ccc12 | 11µM*
CCOC(=O)c1[nH]c(C)c(CCC(=O)N2CCN(c3cccc(C)c3C)CC2)c1C | 0.35µM*
O=C1c2c(nc(COc3cc(F)cc(F)c3)n2Cc2ccccc2)NCCN1Cc1ccccc1 | -21%
SMILES | Pf Dd2 inh
COc1ccc(N2CC3CCC(C2)N3Cc2cccc(-c3cccnc3)c2)cc1 | 11µM*
CCOc1ccc(CCNC(=O)c2ccc(C)c(-n3c(C)nc4cccnc43)c2)cc1OCC | -2%
COc1ccc(CCNC(=O)Cn2cc(C(=O)c3ccc(F)cc3)c(=O)c3ccc(C)nc32)cc1OC | i
COC1CCOC2(CCNCC2)C1 (stereo not given) | 1%
O=C(Nc1ccc([C@@H](O)[C@H]2COCC(=O)N2Cc2ncc[nH]2)cc1)C1CC1 | 2%[44.1 µM]
CCOC(=O)N1CCc2c(sc(NCc3ccc(N(CC)CC)cc3)c2C(=O)Nc2cc(OC)ccc2OC)C1 | 7.9µM*
COc1ccccc1NC(=O)c1ccc2c(Cl)c3c(nc2c1)CCCC3 | 12%
Cc1cccnc1C(=O)N[C@@H]1CN(Cc2ccccc2)C[C@H]1CN(C)C | 0%
COc1cccc(CC(=O)N2CC(c3nnc(-c4ccncc4)o3)C3(CCOCC3)C2)c1 (stereo not given) | i
CCCCNc1sc(S(=O)(=O)CC)nc1S(=O)(=O)c1ccc(C)cc1 | 11µM*
NC(=O)Cc1c[nH]c2ncc(-c3ccc(F)cc3)cc12 | i
CC(C)Cc1nc(CN(C)C(=O)c2cccc(CCC(C)(C)O)c2)no1 | i
CCOc1ccccc1CNC(=O)c1ccc2c(c1)N(S(C)(=O)=O)CC2 | i
COCCN1C(=O)[C@H]2CN(Cc3ccc(OC)cc3OC)C[C@H]2C1=O | i
O=C(NCCn1ccn2nc(-c3ccc(F)cc3)cc2c1=O)c1ccc(F)c(Cl)c1 | i
CC(=O)Nc1ccc(S(=O)(=O)N2C[C@@H]3C[C@H](C2)c2ccc(-c4ccc5ccccc5c4)c(=O)n2C3)cc1 | -27%
Cc1ccsc1C(=O)N1CCCC(Cc2nc(C3CCOCC3)no2)C1 (stereo not given) | -6%
